Source: PubChem BioAssay AID1209 (Sanford-Burnham Center for Chemical Genomics, 2008)
Out of some 190,000 compounds screened, about 810 (0.43%) were called active. Cut-off read from the data, not from the text of the source: active = inhibition above about 50%; inactive = the rest. The full list was thinned out, with actives kept by preference.

molecular target: Mannose-6-phosphate isomerase (Homo sapiens) (UniProt P34949); experiment: inhibitors of human PMI, primary screen, biochemical, fluorescence intensity, coupled assay (AID 1209); details: purified PMI enzyme, at 20 µM, active compounds read high;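 note: plate controls were DMSO vehicle for no effect and wells lacking substrate for full effect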
Sequence (P34949 whole entry, looked up): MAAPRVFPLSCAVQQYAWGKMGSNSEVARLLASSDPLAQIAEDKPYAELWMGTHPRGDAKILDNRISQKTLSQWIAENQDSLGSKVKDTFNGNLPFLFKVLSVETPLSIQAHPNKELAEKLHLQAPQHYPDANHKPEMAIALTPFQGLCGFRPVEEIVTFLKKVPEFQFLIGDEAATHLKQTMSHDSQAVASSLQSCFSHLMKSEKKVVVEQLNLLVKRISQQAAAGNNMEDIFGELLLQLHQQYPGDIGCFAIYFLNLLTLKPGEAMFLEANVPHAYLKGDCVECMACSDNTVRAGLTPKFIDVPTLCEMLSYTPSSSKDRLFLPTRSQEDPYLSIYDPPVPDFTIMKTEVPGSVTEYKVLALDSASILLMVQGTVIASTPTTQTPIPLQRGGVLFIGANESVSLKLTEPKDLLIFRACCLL

Compound | inhibition
CCOC(=O)C1CCN(S(=O)(=O)c2ccc(CC)cc2)CC1 | -5.3% (inactive)
O=C(O)CSc1ncccn1 | -18.2% (inactive)
OC(COCC1COc2ccccc2O1)CN1CCN(c2ccccc2)CC1 (configuration not stated) | 1.8% (inactive)
O=C(CCc1ccccc1)Nc1cc(NC(=O)CCc2ccccc2)cc(C(=O)O)c1 | 63.6% (active)
CCc1cc(C(=O)NNC(=S)Nc2ccccc2C)cs1 | -8.6% (inactive)
COc1cc(C(=S)NCc2ccccc2)cc(Br)c1O | 68.6% (active)
Cc1ccc2c(c1)C(=O)CCN2 | -1.2% (inactive)
CCC1(c2ccccc2)NC(=O)N(Cc2ccc(C(=O)OC)cc2)C1=O (configuration not stated) | 4.1% (inactive)
Cc1cc(C(=O)O)c(S(C)(=O)=O)s1 | -0.9% (inactive)
O=C(C1CCN(S(=O)(=O)c2cccc3nsnc23)CC1)N1CCn2c1nc1ccccc12 | 8.5% (inactive)
COC(=O)C1Sc2[nH]c(=O)sc2C2c3ccccc3OC(=O)C12 (configuration not stated) | 10.6% (inactive)
O=C(NC1CCCCCC1)C(=S)N1CCCC1 | 4.7% (inactive)
CCOc1ccc(N2C(=O)CCC2=O)cc1 | 6.4% (inactive)
COC(=O)c1ccccc1N/C=C1\CCc2c(c(C)nn2-c2ccccn2)C1=O | 85.2% (active)
COC(=O)[C@@]1(Cc2ccc(F)cc2)[C@H]2c3cc(C(=O)N4CCCC4)n(CCc4ccc(O)c(O)c4)c3C[C@H]2CN1C(=O)c1ccccc1 | 50.8% (active)
CCN(CC)c1ccc(C2C(C(=O)OCCOC(C)C)=C(C)NC3=C2C(=O)CCC3)cc1 (configuration not stated) | 6.2% (inactive)
Cc1cccc(CSc2nc3c(c(-c4cccs4)c2C#N)CN(C)CC3)c1 | 69.6% (active)
Cc1ccc(N=C2NC(=O)c3cc([N+](=O)[O-])ccc32)cc1 | 14.1% (inactive)
CC(C)N(CC#CCC(O)(c1ccccc1)C1CCCC1)CCO (configuration not stated) | 58.1% (active)
CC1=NC(C)(C)Cc2ccccc21 | 7.7% (inactive)
[N-]=[N+]=CC(=O)CNC(=O)[C@@H](Cc1ccccc1)N1C(=O)c2ccccc2C1=O | -1.7% (inactive)
c1ccc(OCc2nnc3sc(-c4cccs4)nn23)cc1 | 65.5% (active)
Fc1ccc(NC(=S)Nc2nccs2)cc1 | 2.2% (inactive)
CCOC(=O)C(NC(=O)CC)(Nc1ccc(S(=O)(=O)Nc2ncccn2)cc1)C(F)(F)F (configuration not stated) | 0.5% (inactive)
C=CCn1c(C)nc2ccccc2c1=O | 10% (inactive)
COc1ccccc1/C=N/NC(=O)COCC(=O)N/N=C/c1ccccc1OC | 12.7% (inactive)

Compound | inhibition
CCOC(=O)c1sc(NC(=O)CSc2nc(C)cc(-c3ccccc3)n2)c(C#N)c1C | 61.2% (active)
COc1cc(/C=N/NC(=O)C(Cc2c[nH]c3ccccc23)NC(=O)OCC(C)C)cc([N+](=O)[O-])c1OCc1ccccc1 (configuration not stated) | 13.6% (inactive)
COc1ccc(N2C(=O)/C(=C/c3cccs3)NC2=S)cc1 | 65.2% (active)
OCc1ccc(O)c2ncccc12 | 27% (inactive)
Cc1cc(C)nc(NC(=O)c2c(-c3c(Cl)cccc3Cl)noc2C)n1 | 9.1% (inactive)
Cc1cc(C)c2nc3s/c(=C/c4ccc5c(c4)n(C)c(=O)n5C)c(=O)n3c2c1 | 37.9% (inactive)
COC(=O)c1nn(-c2ccccc2)c(=O)cc1Oc1ccc(Cl)cc1 | -15.5% (inactive)
Cc1cc(C)nc(N2CCCC(C(=O)Nc3nnc(C)s3)C2)n1 (configuration not stated) | -13.6% (inactive)
CCC(=O)NC(=S)Nc1ccc(NC(=O)COc2ccccc2)cc1 | 10.1% (inactive)
C=CCn1c2[n+](c3ccccc3c1=O)CCCCC2 | 66.2% (active)
COc1cccc(C(=O)/C=C/c2ccc(N3CCCCC3)c([N+](=O)[O-])c2)c1 | 14.3% (inactive)
Cc1ccc(NCc2ccccc2O)cc1C | 19.9% (inactive)
O=C(O)c1ccc(-c2nc(-c3ccccc3)cs2)cc1 | -11.3% (inactive)
Cc1ccc(OCc2n[nH]c(=S)n2N)cc1C | 1.5% (inactive)
Cc1cc(C)cc(NC(=S)Nc2cccc3cnccc23)c1 | 66.2% (active)
CCOc1ncccc1C(=O)OCC(=O)c1cc(OC)ccc1OC | -1.1% (inactive)
Oc1ccc(CNc2ccc(F)cc2)c2cccnc12 | 36.2% (inactive)
CCOC(=O)c1c(C2COc3ccccc3O2)csc1NC(=O)c1ccco1 (configuration not stated) | 55.5% (active)
Cc1[nH]nc2c1C(c1ccco1)C(C#N)=C(N)O2 (configuration not stated) | -18% (inactive)
Cn1c(SCC(=O)N=Nc2c(O)[nH]c3ccccc23)nc2ccccc21 | 3.1% (inactive)
Oc1ccc2ccccc2c1C=NC1CCCCC1 | 79.8% (active)
C[N+]1(CC(O)COCC2COc3ccccc3O2)CCOCC1 (configuration not stated) | 66.2% (active)
Cc1ccc2c(c1)sc[n+]2Cc1ccccc1 | -11.9% (inactive)
Cc1cc(SCC(=O)N/N=C/c2ccc(O)c(O)c2)c(C)cc1Br | 18% (inactive)
O=C(CCN1C(=O)C2CC=CCC2C1=O)N1CCN(c2ccccn2)CC1 (configuration not stated) | -3.3% (inactive)
CCN1C(=O)C(CC(=O)Nc2ccc(OC)cc2)N(CCc2ccc(OC)cc2)C1=S (configuration not stated) | -4.1% (inactive)

Compound | inhibition
Cc1ccccc1CN1N=C(/C=C/c2ccccc2)CCC1=O | -3.6% (inactive)
Cc1ccc(-n2nc3c4c(cccc4c2=O)-c2ccccc2-3)cc1 | 14.2% (inactive)
CC(OC(=O)/C=C/c1cccs1)C(=O)Nc1ccc(S(N)(=O)=O)cc1 (configuration not stated) | -5.9% (inactive)
O=C(CCN1CCCCCC1)Nc1ccc(F)c(F)c1 | -7.5% (inactive)
COc1ccc(OCC(=O)O/N=C(\N)Cc2cccs2)cc1 | 3.7% (inactive)
O=C(NCc1cccnc1)NC1(C(F)(F)F)Oc2ccc(Cl)cc2O1 (configuration not stated) | 22.4% (inactive)
Oc1ccc(-c2cn3c(n2)SCC3)cc1 | -8.6% (inactive)
COc1cc(OC)c(C2CC(=O)N3CN(C)CSC3=C2C#N)cc1OC (configuration not stated) | 59.9% (active)
Cc1sc(NC(=O)c2ccccc2)c(C(=O)NC(C)C)c1C | 2.2% (inactive)
Cc1ccc(S(=O)(=O)CCNC(=O)Cc2ccc(Cl)cc2)cc1 | 3.4% (inactive)
CC1CCC(NC(=O)Cn2ncc3ccccc32)CC1 (configuration not stated) | 8.4% (inactive)
CN(C(=S)Nc1cccnc1)c1ccc(O)cc1 | 59.2% (active)
Clc1ccc(C2=CC(c3ccco3)n3ncnc3N2)cc1 (configuration not stated) | -12.4% (inactive)
CC1CCCN(CCOc2ccc(Br)cc2)C1 (configuration not stated) | -8.8% (inactive)
CC1=C(C(N)=O)C(c2cccs2)NC(=S)N1 (configuration not stated) | -11.8% (inactive)
Cc1ccc(CCNc2ccccc2C)cn1 | -6.3% (inactive)
CCC1(C)Cc2[nH]c(=O)c(C#N)cc2CO1 (configuration not stated) | 2.9% (inactive)
COc1cc(C(=S)N2CCCC2)cc(Cl)c1O | 4.8% (inactive)
C/C(=N\NC(=O)c1nn(C)c(C)c1Br)c1ccc(NC(=O)c2ccccc2F)cc1 | -0.9% (inactive)
O=C(Nc1nc(-c2ccccn2)cs1)C1COc2ccccc2O1 (configuration not stated) | -2.1% (inactive)
O=[N+]([O-])c1cc(-c2ncccn2)cs1 | -13.4% (inactive)
O=C(NCCN1CCOCC1)c1cc2cc([N+](=O)[O-])ccc2s1 | 5.6% (inactive)
CCOC(=O)CSc1nc(C(C)(C)C)cc(C(F)(F)F)c1C#N | 5.9% (inactive)
C/C=C/c1c(F)c(F)c(Oc2ccc(C(=O)O)cc2)c(F)c1F | -3.5% (inactive)
Cc1ccc(C(=O)OCC(=O)Nc2sc3c(c2C#N)CCCC3)cc1NC(=O)c1ccco1 | 1.3% (inactive)
CN(C)S(=O)(=O)c1cccc(NC(=O)c2cc(-c3cccs3)nn2-c2ccccc2)c1 | 2.9% (inactive)

Compound | inhibition
Cc1cccc(N2CC(O)(c3cccs3)[N+]3=C2CCCC3)c1 (configuration not stated) | -8.7% (inactive)
CC(=O)Nc1ccc(C)c([N+](=O)[O-])c1 | -6.2% (inactive)
CCc1ccc(S(=O)(=O)/N=C2\C=CC(=O)c3ccccc32)cc1 | 6.9% (inactive)
Cn1c(=O)n(C)c2cc([N+](=O)[O-])c(N3CCN(S(C)(=O)=O)CC3)cc21 | -6.6% (inactive)
COCCn1c(=O)[nH]c2cc(C(=O)NCCc3ccc(S(N)(=O)=O)cc3)ccc2c1=O | -4.1% (inactive)
CNCc1ccccc1Sc1ccc(O)c(O)c1 | 74.9% (active)
COCC(=O)Nc1nc2ccc(C)cc2s1 | 4.3% (inactive)
CCn1c2ccccc2c2nc3cc(S(=O)(=O)N4CCOCC4)ccc3nc21 | 70.3% (active)
COc1ccc(O)c(/C=N/n2c(-c3ccco3)csc2=Nc2cccnc2)c1 | 11.8% (inactive)
Cc1ccc(N(C(=O)Cn2nnc3ccccc32)C(C(=O)NC2CCCCC2)c2cn(C)nc2C)cc1 (configuration not stated) | -4.2% (inactive)
CC1CCCC2(C1)NC(=S)c1c(sc3c1CCCC3)N2 (configuration not stated) | 74.4% (active)
COc1ccc(CN2C(=O)Cc3c2nc(N)c2c(N)nc(N4CCCCC4)c(C#N)c32)cc1 | 40.5% (inactive)
CNC(=S)N1CCc2cc(OC)c(OC)cc2C1COc1ccc(F)cc1 (configuration not stated) | 10.3% (inactive)
Oc1c(C(c2cccs2)N2CCN(c3ccccc3)CC2)ccc2cccnc12 (configuration not stated) | 58.8% (active)
COc1ccccc1NC(C)C(=O)Nc1ccc(C(C)=O)cc1 (configuration not stated) | 19.5% (inactive)
COc1ccc(OCc2nnc(SCC(=O)O)n2N)cc1 | 4.6% (inactive)
O=C(C1CCCN(CCCc2ccccc2)C1)N1CCCCCC1 (configuration not stated) | -9.9% (inactive)
COCCN(CCOC)S(=O)(=O)c1ccc(C(=O)Nc2sc3c(c2C(N)=O)CCCCC3)cc1 | 3.2% (inactive)
CCOc1ccc(NS(=O)(=O)c2ccc(NC(=S)NC(C)=O)cc2)cc1 | 4.1% (inactive)
COc1ccc(CNS(=O)(=O)c2cccc(S(=O)(=O)N3CCOCC3)c2)cc1 | 6.7% (inactive)
CC(C)C[C@H](NS(=O)(=O)c1ccc(Br)cc1)C(=O)O | 5.2% (inactive)
COc1ccc(/C=C2\N=C(C)N(c3ccc(C(=O)O)cc3)C2=O)cc1OC | -0.2% (inactive)
C=CCOC(=O)C1=C[C@H](c2ccc(Br)cc2)[C@@H](CCCO)[C@H](OCC)O1 | 17.5% (inactive)
O=C(c1cc2nc(-c3ccco3)cc(C(F)(F)F)n2n1)N1CCCCCC1 | -12.3% (inactive)
